High-throughput results (PubChem)
WRN helicase inh: blocks human WRN helicase. Q14191. WRN helicase unwinding, fluorescent forked duplex, kinetic. Potency, µM (doses to about 114 µM), inactives show at the top dose activity change, negative = inhibition, hits mostly inhibitors. 360,000 tested, 0.46% active; further: on the % scale 0 is the no-effect control and ±100 the full control effect; nearly all actives have a fitted effect of over 55% in size
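Primary qHTS, 1536-well format. 20 nM WRN + compound, 15 min RT; start with 100 nM forked fluorophore/quencher duplex, 2 mM ATP (final); kinetic read ex 525/em 598 nm.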
FEN1 inh-1: inhibitors of human flap endonuclease 1; P39748; Recombinant FEN1 flap cleavage, fluorescence, 15 min; Potency, µM (titrated, usually from 114 µM), for the others: at the highest dose activity change, negative = inhibition, most hits filed as inhibitors; 390,000 tested, 0.35% active; further: on the % scale 0 is the no-effect control and ±100 the full control effect; nearly all actives have a fitted effect of over 65% in size
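Potency values derive from four-parameter Hill fits of normalized qHTS data. The reaction used 10 nM FEN1 preincubated 15 min at room temperature with compound, then 50 nM DNA substrate, read at 0 and 15 min.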
Pol eta inh: blocks human DNA polymerase eta activity; 390,000 tested, 1.2% active; Potency, µM (top dose mostly 114 µM), inactives show at the highest dose activity change, negative = inhibition, most hits filed as inhibitors; recombinant Pol eta, fluorescent DNA replication assay; AID 588591; further: on the % scale 0 is the no-effect control and ±100 the full control effect
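Fluorescent replication assay: 50 nM final substrate added after a 15 min room-temperature compound preincubation with 10 nM enzyme. Signal taken at 0 min and again at 10 min.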
POLK inh: inhibitors of human DNA polymerase kappa; Q9UBT6; purified Pol kappa, fluorescent DNA synthesis assay, 10 min; Potency, µM (top dose mostly 107 µM), for inactives: top-dose activity, negative = inhibition, actives largely listed as inhibitors; 400,000 tested, 0.53% active; AID 588579; further: on the % scale 0 is the no-effect control and ±100 the full control effect
Target sequence (Q9UBT6 whole entry, looked up): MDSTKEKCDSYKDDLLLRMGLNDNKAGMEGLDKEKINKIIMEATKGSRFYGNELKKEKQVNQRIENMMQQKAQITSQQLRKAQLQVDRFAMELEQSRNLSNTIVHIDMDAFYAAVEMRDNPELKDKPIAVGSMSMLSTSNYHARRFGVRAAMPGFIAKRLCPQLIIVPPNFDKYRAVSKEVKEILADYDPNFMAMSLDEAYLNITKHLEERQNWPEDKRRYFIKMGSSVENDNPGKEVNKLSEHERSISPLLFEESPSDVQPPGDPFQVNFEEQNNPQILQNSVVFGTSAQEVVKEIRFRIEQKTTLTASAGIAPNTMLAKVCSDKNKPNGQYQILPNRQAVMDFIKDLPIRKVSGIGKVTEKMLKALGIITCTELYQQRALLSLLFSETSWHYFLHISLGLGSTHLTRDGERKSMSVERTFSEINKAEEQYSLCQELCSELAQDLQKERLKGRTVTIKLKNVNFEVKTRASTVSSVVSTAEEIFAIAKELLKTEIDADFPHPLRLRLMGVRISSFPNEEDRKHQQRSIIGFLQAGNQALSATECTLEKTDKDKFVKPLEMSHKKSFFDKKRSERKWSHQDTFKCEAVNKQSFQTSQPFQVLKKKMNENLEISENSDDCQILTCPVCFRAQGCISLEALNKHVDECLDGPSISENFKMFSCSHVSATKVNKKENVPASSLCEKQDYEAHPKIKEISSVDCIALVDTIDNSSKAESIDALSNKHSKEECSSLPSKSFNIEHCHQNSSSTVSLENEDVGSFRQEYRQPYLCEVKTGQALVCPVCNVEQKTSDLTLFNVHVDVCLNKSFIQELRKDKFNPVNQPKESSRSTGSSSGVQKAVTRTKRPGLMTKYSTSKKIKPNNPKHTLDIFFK
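First, compounds were pin-transferred onto 10 nM Pol kappa. After 15 min at room temperature, substrate was added to 50 nM final. Fluorescence was then measured kinetically at 0 and 10 min.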
POLI inh: DNA polymerase iota (human) inhibition; Q9UNA4; Pol iota fluorescent replication assay, 10 min; Potency, µM (doses to about 115 µM), for inactives: at the top dose activity, negative = inhibition, actives largely listed as inhibitors; 390,000 tested, 1% active; AID 588590
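Fluorescent replication assay read twice, at 0 min and 10 min after adding 50 nM (final) substrate. Enzyme (10 nM) and compounds were first incubated 15 min at room temperature; enzyme-free buffer wells were negative controls.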
POLB inh: inhibitors of human DNA polymerase beta; P06746; Pol beta primer extension/strand displacement, fluorescence kinetic; Potency, µM (series often up to 114 µM), without a hit: top-dose activity change, negative = inhibition, actives largely listed as inhibitors; 340,000 tested, 1.3% active; further: on the % scale 0 is the no-effect control and ±100 the full control effect
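Pol beta (10 nM) and compounds were preincubated 15 min at room temperature, then 50 nM substrate (final) started primer extension/strand displacement. Reads were taken at 0 and 10 min; concentration-response data were fitted to a four-parameter Hill equation.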
FEN1 inh-2: FEN1 inhibition, cherry-pick retest; FEN1 flap cleavage, TAMRA/BHQ2 fluorogenic DNA substrate; AID 720498; 880 tested, 79% active; Potency, µM, most hits filed as inhibitors; shares compounds with FEN1 inh-1; further: nearly all actives have a fitted effect of over 60% in size
Numbers without * were called inactive; [ ] = remark or other dose. Only some compounds are listed: those with a hit (about 2.4% of all), similar ones and a draw of the others. The call rests on the fitted dose curve; in most records, active means well fitted curve in the direction sought with a large enough effect; inconclusive means small, poorly fitted or top-dose-only effect, or another doubt; inactive means no such curve, though single readings can be large; an effect the other way counts as inactive or inconclusive. Potency means the concentration at half of the fitted maximal effect.

Results for O=C(Nc1nc2nc(-c3ccccc3)cc(=O)n2[nH]1)c1ccccc1 ?
WRN helicase inh: -11.3%; FEN1 inh-1: -9.0%; Pol eta inh: -10.9%; POLK inh: -0.4%; POLI inh: 7.4%; POLB inh: 0.0%

What do the screens show for `O=[N+]([O-])c1ccc(C=Nc2cccc3ccccc23)s1`?
WRN helicase inh: -4.3%; FEN1 inh-1: inconclusive; Pol eta inh: inconclusive; POLK inh: -13.3%; POLI inh: inconclusive; POLB inh: inconclusive; FEN1 inh-2: 6.01*

Results for COc1ccc(-c2nc3c(C(=O)NCCN(C)C)cccc3c3ccccc23)cc1 ?
WRN helicase inh: 55.9%; FEN1 inh-1: 31.6µM*; Pol eta inh: 6.5%; POLK inh: 0.4%; POLI inh: inconclusive; FEN1 inh-2: 33.8*

Results for CCCCCCCCCCCCCCCCCC(=O)NCC(COP(=O)([O-])OCC[N+](C)(C)C)OCC (stereo not drawn) ?
Pol eta inh: -3.2%[57.1 µM]; POLK inh: -14.9%[60.1 µM]; POLI inh: -9.3%[58.9 µM]; POLB inh: 0.0%[57.1 µM]

How did CCOc1ccc(Nc2c3ccccc3nc3ccccc23)cc1 do in these assays?
WRN helicase inh: inconclusive; FEN1 inh-1: 44.7µM*; Pol eta inh: 0.7%; POLK inh: -15.7%; POLI inh: 1.1%; POLB inh: 20µM*; FEN1 inh-2: 42.6*

What do the screens show for `O=C(NN=C1CCCC1)c1ccc(O)cc1O`?
WRN helicase inh: -0.9%[11.6 µM]; FEN1 inh-1: 0.7%; Pol eta inh: 10.9%; POLK inh: -30.0%; POLI inh: inconclusive; POLB inh: 0.4%; FEN1 inh-2: 42.6*

What do the screens show for `C/C(CC(=O)Nc1ccc2ccccc2c1)=N\NC(=O)c1cnccn1`?
WRN helicase inh: -5.5%; FEN1 inh-1: -1.2%; Pol eta inh: -8.1%; POLK inh: -15.2%; POLI inh: 3.6%; POLB inh: 3.1%

Results for COc1ccc(-c2cn3c(n2)sc2cc(C(=O)NCCCN4CCCCC4)ccc23)cc1 ?
FEN1 inh-1: -19.1%; Pol eta inh: inconclusive; POLK inh: -22.6%; POLI inh: 7.3%; POLB inh: -7.0%; FEN1 inh-2: 67.5*

What do the screens show for `COc1cccc(-c2nc(N3CCN(C)CC3)c3ccccc3n2)c1O`?
WRN helicase inh: -13.6%[11.6 µM]; FEN1 inh-1: 50.1µM*; Pol eta inh: -10.4%; POLK inh: -27.6%; POLI inh: inconclusive; POLB inh: -12.3%; FEN1 inh-2: 37.9*

What do the screens show for `CCc1nnc(SCC(=O)Nc2cccc(C(F)(F)F)c2)c2cc3oc(C)cc3n12`?
FEN1 inh-1: 18.5%; Pol eta inh: -18.5%; POLK inh: -8.4%; POLI inh: 2.2%; POLB inh: -7.7%

Results for COc1cccc(-c2cc(C(=O)NC3CC3)c3ccccc3n2)c1 ?
WRN helicase inh: 1.5%; FEN1 inh-1: -8.6%; Pol eta inh: -18.9%; POLK inh: -0.4%; POLI inh: 37.2%; POLB inh: 27.2%

What do the screens show for `CS(=O)(=O)N1CCC[C@@]2(CCN(Cc3ccc(C#N)cc3)C2)C1`?
POLK inh: -0.8%[60.1 µM]

Results for CN1CCCC1CCNc1ccc2sc3ccccc3c(=O)c2c1 (stereo not drawn) ?
WRN helicase inh: -30.4%; FEN1 inh-1: 39.8µM*; Pol eta inh: -27.8%; POLK inh: -24.6%; POLI inh: inconclusive; FEN1 inh-2: 37.9*

How did O=C(N[C@@H](Cc1ccccc1)C(=O)O)c1ccc(C(F)(F)F)cc1 do in these assays?
WRN helicase inh: 11.3%; FEN1 inh-1: -4.3%; Pol eta inh: -3.2%; POLK inh: -24.4%; POLI inh: 19.8%; POLB inh: -22.9%

What do the screens show for `COc1ccc(COCC(O)CN2CCC(CN3C(=O)c4cccc5cccc(c45)C3=O)CC2)cc1OC` (stereo not drawn)?
WRN helicase inh: 17.6%; FEN1 inh-1: inconclusive; Pol eta inh: -25.9%; POLK inh: 4.8%; POLI inh: 8.7%; POLB inh: 3.3%; FEN1 inh-2: inconclusive
